Results on 50 compounds are retold here after PubChem BioAssay AID485367 (National Center for Advancing Translational Sciences (NCATS), 2010).

Each structure is given as a SMILES string. Screen size: about 330,000 compounds; about 560 (0.17%) were called active. About 1% were inconclusive and are not listed. This excerpt belongs to a sample that is enriched for actives. Values without a mark were called inactive. Calls come from the whole dose curve; as a rule, active = well fitted inhibition curve with a large enough effect; inconclusive = small, poorly fitted or top-dose-only effect, or effect the other way; inactive = flat fitted curve, though single readings scatter.
Potency is the fitted concentration of half-maximal effect.

The target of this test is ATP-dependent 6-phosphofructokinase (Trypanosoma brucei brucei) (UniProt O15648). The test can be described thus: qHTS Assay to Find Inhibitors of T. brucei phosphofructokinase. Note: nearly all actives have a fitted effect of over 60% in size. The note with it: T. brucei PFK, ADP-Glo luminescence; series mostly up to 57.5 µM; activity, negative = inhibition: at the top concentration. The source says: NIH Molecular Libraries Probe Production Network [MLPCN] NIH Chemical Genomics Center [NCGC] Grant: 1 R03 MH092153-01 PI Name: Malcolm Walkinshaw, University of Edinburgh NCGC Assay Overview: Various species of the protozoan family Trypanosomatidae are responsible for a range of serious human diseases in tropical and subtropical areas of the world. […] Many of the disorders caused by trypanosomatids are fatal if left untreated, but most currently used drugs are inefficient and toxic. […] Oxidative metabolism involving the mitochondrial tricarboxylic acid cycle and oxidative phosphorylation are repressed in these parasites, and recent RNA interference (RNAi) experiments have shown that even partial depletion of certain individual glycolytic enzymes can lead to the death of cultured parasites. One such glycolytic enzyme, phosphofructokinase (PFK), catalyzes the formation of fructose-1,6-bisphosphate (F1,6BP) and ADP from fructose-6-phosphate (F6P) and ATP, and in many metabolic circumstances makes an important contribution to the control of flux through the glycolytic pathway. As a specific glycolytic target, PFK is particularly attractive as it catalyzes the first irreversible step in glycolysis, and structural and kinetic studies have shown very substantial and essential differences from corresponding host enzymes, allowing for the discovery of parasite-selective inhibitors. The goal of this screen is to find small-molecule inhibitors of T. brucei PFK using a biochemical assay that measures PFK activity as a function of ADP production. A luminescence-based assay for T. brucei PFK activity has been developed which uses luciferase to detect production of ADP. Traditional luciferase-based nucleotide detection reagents rely on ATP production as a direct substrate for the luciferase reaction; however, PFK catalyzes the transfer of a phosphate from ATP to F6P, resulting in the net depletion of ATP. To directly measure the ADP product of the PFK reaction, we used the ADP-Glo detection kit (Promega), which utilizes two separate reactions to 1) deplete all remaining uncatalyzed ATP and 2) convert all remaining ADP to ATP, which is then detected through a traditional luciferase-coupled reaction. Compounds were screened as a concentration-titration series that ranged from 57 uM to 0.7 nM.
Chain of ATP-dependent 6-phosphofructokinase (Trypanosoma brucei brucei) (O15648 whole entry, looked up): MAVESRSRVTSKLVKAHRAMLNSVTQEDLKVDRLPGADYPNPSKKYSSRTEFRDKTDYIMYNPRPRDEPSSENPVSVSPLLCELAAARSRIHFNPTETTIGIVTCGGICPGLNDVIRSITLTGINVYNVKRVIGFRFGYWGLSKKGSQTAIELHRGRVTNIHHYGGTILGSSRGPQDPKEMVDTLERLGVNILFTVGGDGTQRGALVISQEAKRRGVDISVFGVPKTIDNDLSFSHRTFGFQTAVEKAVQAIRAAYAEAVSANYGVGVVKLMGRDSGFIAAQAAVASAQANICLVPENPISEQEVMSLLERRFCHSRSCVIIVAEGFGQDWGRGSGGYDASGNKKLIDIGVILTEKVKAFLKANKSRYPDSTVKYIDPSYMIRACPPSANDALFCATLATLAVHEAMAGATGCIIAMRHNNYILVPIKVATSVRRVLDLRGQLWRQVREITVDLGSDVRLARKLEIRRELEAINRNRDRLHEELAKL
NCGC Assay Protocol Summary: NCGC Assay Protocol Summary: Substrate buffer was dispensed into white, solid 1536-well plates at 3uL/well in 0.1M triethanolamine (TEA) buffer, pH 8.0, containing final concentrations of 5 mM MgCl2, 0.01% Tween20, 0.5 mM fructose-6-phosphate (F6P) and 0.1mM ATP. Then, 23 nL of compounds or DMSO were delivered to each well using a pin tool. One uL T. brucei PFK (0.1M TEA, 0.01% Tween20, 0.1% bovine serum albumin (BSA) and 1.25nM PFK, final concentrations) was then dispensed, and plates were incubated at room temperature for 45 min. The luminescent detection reagent, ADP-Glo (Promega), was then added in two steps: the first reagent, ADP-Glo (which converts remaining uncatalyzed ATP), was added at 2.5uL/well and incubated for ten minutes at room temperature, and the second component, Kinase Detection reagent (which converts ADP to ATP as a substrate for luciferase-based luminescence), was added immediately after at 5uL/well, followed by one final ten minute room temperature incubation. The plates were measured on a ViewLux plate reader for luminescent signal using a clear filter with a one second exposure. The %Activity was determined from the corrected luminescence values. As no specific T. brucei PFK inhibitors have been identified in the literature, 1x (1.25nM) and 0x PFK enzyme controls (untreated) were included to normalize %Activity of identified inhibitors; 0x enzyme values corresponded to 100%Activity (full inhibition), while 1x PFK enzyme values were used to normalize 0%Activity (no inhibition). Concentration-response curves were fitted to the signals arising from the resulting luminescence. […]
(In general: Quantitative high-throughput screening tests each substance at several concentrations.)
For the compound `O=C1CSC(=S)N1c1ccc(Cl)c(Cl)c1`, the Potency is 21.3 µM (active).

In the case of `CC1CCN(C(=O)CN(c2ccc(Oc3ccccc3)cc2)S(C)(=O)=O)CC1`, the “activity, negative = inhibition” value is -2.4%.

With `N=C1/C(=C/c2cccn2-c2cccc([N+](=O)[O-])c2)C(=O)N=C2SC=CN12`, the “activity, negative = inhibition” value is 3.77%.

On to `Cc1ccc(C2CC(c3cccc(Br)c3)n3nc(N)nc3N2)cc1` (stereo not given), for which the “activity, negative = inhibition” value is 5.14%.

As to `Cc1ccc(C(=O)COC(=O)c2cccc(N3C(=O)c4c(C)nc5ccccc5c4C3=O)c2)cc1C`, the “activity, negative = inhibition” value is -6.05%.

Take `CC(CN1CCC(n2nccc2NC(=O)C2CCCC2)CC1)c1ccccc1` (stereo not given): the “activity, negative = inhibition” value is -20.9%.

Consider `Nc1[nH][nH]c(=O)c1N=Nc1ccc2c(c1)OCO2`, for which the “activity, negative = inhibition” value was 2.23%.

Regarding `COc1ccc(CCNC(=O)c2cnc(Cl)c(Cl)c2)cc1`, the “activity, negative = inhibition” value was -9.9%.

Regarding `CC(C)c1ccc(N2CCN(C(=O)c3ccccc3NC(=O)/C=C(\C(=O)O)c3ccccc3)CC2)cc1`, the “activity, negative = inhibition” value was 0.784%.

Take `N/C(=N\OC(=O)Nc1ccc(Cl)c(Cl)c1)c1ncc(C(F)(F)F)cc1Cl`: the Potency was 13.5 µM (active).

`CC(Oc1cc2oc(=O)c3c(c2cc1Cl)CCCC3)C(=O)NCc1ccncc1` (stereo not given): the “activity, negative = inhibition” value is 0.885%.

On to `COc1ccc(C(=O)/C=C/c2ccc(-c3ccccc3)cc2)cc1CSCC(=O)O`, for which the “activity, negative = inhibition” value was -0.707%.

Regarding `O=C1CSC(=S)N1c1ccc(O)cc1`, the “activity, negative = inhibition” value was -1.23%.

In the case of `Nc1nc(Nc2ccccc2F)nc(NC2CCCCC2)c1[N+](=O)[O-]`, the “activity, negative = inhibition” value was -7.16%.

As to `CS(=O)(=O)N(CC(=O)N1CCOCC1)c1cccc(Cl)c1Cl`, the “activity, negative = inhibition” value was -5.81%.

As for `COc1cnc(SCc2ccc(Cl)c(Cl)c2)nc1Cl`, the Potency was 26.9 µM (active).

In the case of `CN1CCN(c2ccc(S(=O)(=O)N3CCOCC3)cc2NC(=O)CCc2ccccc2)CC1`, the “activity, negative = inhibition” value is 1.42%.

On to `CCOc1ccc(C(c2c(C)[nH][nH]c2=O)c2c(C)[nH][nH]c2=O)cc1OCC`, for which the “activity, negative = inhibition” value is -5.84%.

In the case of `O=C(NCC(=O)N1CCCC(C(F)(F)F)C1)c1ccccc1F` (stereo not given), the “activity, negative = inhibition” value was -6.74%.

In the case of `Cc1nc2ccccc2c(=O)n1NC(=O)c1ccccc1`, the “activity, negative = inhibition” value was 2.74%.

As to `O=C(NC(Cc1ccccc1)C(=O)N1CCCC(C(F)(F)F)C1)c1ccccc1` (stereo not given), the “activity, negative = inhibition” value is 1.45%.

In the case of `CCCN1C2CCCC1CC(NC(=O)NC13CC4CC(CC(C4)C1)C3)C2` (stereo not given), the “activity, negative = inhibition” value is -1.81%.

Regarding `CCOC(=O)c1c(/N=C/C2C(=O)CC(C)(C)CC2=O)sc(C)c1C`, the “activity, negative = inhibition” value was 2.63%.

On to `CC(NCC(=O)Nc1ccccc1C(=O)NC1CC1)c1ccccc1Cl` (stereo not given), for which the “activity, negative = inhibition” value was 1.99%.

In the case of `Cc1nc(N)nc(SCc2ccc([N+](=O)[O-])cc2)c1N`, the Potency is 13.5 µM (active).

Turning to `Cc1cc(NS(=O)(=O)c2ccc(NC(=O)C(C)Oc3cccc(C)c3C)cc2)nc(C)n1` (stereo not given), the “activity, negative = inhibition” value is -5.56%.

In the case of `CC1=NN(c2cccc(Cl)c2)C(=O)C12CC(C)=C(C)CS2` (stereo not given), the “activity, negative = inhibition” value is 2.05%.

`Cc1cc(Nc2cccc(F)c2)n2ncnc2n1`: the “activity, negative = inhibition” value is -1.14%.

For `CC1(N2CCOCC2)CC2(O)C(=[N+]1[O-])CCc1nonc12` (stereo not given), the “activity, negative = inhibition” value is 0.181%.

For the compound `COc1cc(S(=O)(=O)N2CCOCC2)ccc1NC(=O)COc1ccc(N(C)S(=O)(=O)c2ccc(C)cc2)cc1`, the “activity, negative = inhibition” value was 4.44%.

In the case of `O=C(COC(=O)CNS(=O)(=O)c1ccccc1)NC12CC3CC(CC(C3)C1)C2`, the “activity, negative = inhibition” value is -2.55%.

As to `CCN(CC)CCCSc1nc2ccccc2s1`, the “activity, negative = inhibition” value is -6.96%.

`CCOC(=O)N1CCN(C(=O)CN(C2CCCCC2)S(C)(=O)=O)CC1`: the “activity, negative = inhibition” value was -3.12%.

`COc1ccc(NS(=O)(=O)c2ccc(C)c(C(=O)NNC(=O)c3csc(N4CCOCC4)n3)c2)cc1`: the “activity, negative = inhibition” value was -10%.

Take `CCOCCOC(=O)C1=C(C)N(C)C(=O)NC1c1ccccc1F` (stereo not given): the “activity, negative = inhibition” value is 0.633%.

On to `CC(C)CN(CC(C)C)CC(O)CN(c1ccccc1)S(=O)(=O)c1ccccc1[N+](=O)[O-]` (stereo not given), for which the “activity, negative = inhibition” value is -3.71%.

`Cc1ccc2c(C)c(C(=O)N(C)CCC3CCCCO3)oc2c1C` (stereo not given): the “activity, negative = inhibition” value was -4.76%.

Regarding `O=[N+]([O-])c1c(NCCO)cc(Sc2nc3ccccc3s2)c2nonc12`, the Potency is 6.01 µM (active).

For the compound `NS(=O)(=O)c1ccc(NC(=S)Nc2ccc(Br)c(Cl)c2)cc1`, the Potency was 9.53 µM (active).

With `O=C(COC(=O)/C=C/c1ccc(OC(F)F)cc1)NC1CCCCC1`, the “activity, negative = inhibition” value is 6.89%.

As for `COc1cccc(S(=O)(=O)NCc2ccc(C(=O)NCc3ccccn3)cc2)c1`, the “activity, negative = inhibition” value is -1.83%.

As to `CN(Cc1ccc(CNC[C@H]2O[C@@H](n3cnc4c(N)ncnc43)[C@H](O)[C@@H]2O)o1)S(C)(=O)=O`, the “activity, negative = inhibition” value is 0%.

For the compound `CCC(C)c1ccc(NC(=O)COC(=O)C2CCCC2)cc1` (stereo not given), the “activity, negative = inhibition” value is -1.93%.

For the compound `CCN(CC(=O)N1CCCC1)S(=O)(=O)c1ccc(F)cc1`, the “activity, negative = inhibition” value is 1.92%.

As for `Cc1ccc(-c2nn(-c3ccccc3)cc2C(=O)NCCCN2CCCC2=O)cc1`, the “activity, negative = inhibition” value is 4.23%.

`CCOc1ccc(NCCC(=O)c2ccc3c(c2)OCO3)cc1`: the “activity, negative = inhibition” value was 0.639%.

For `CCCNC(=O)NC(=O)COC(=O)CC(NC(N)=O)c1ccc(Cl)cc1` (stereo not given), the “activity, negative = inhibition” value is -0.0234%.

As to `COc1cc(N2C(=O)CSC2=S)cc(OC)c1OC`, the “activity, negative = inhibition” value is -8.25%.

For the compound `Cc1ccc(N2C(=O)C(CC(=O)Nc3cccc(F)c3)N(CCc3ccncc3)C2=O)cc1` (stereo not given), the “activity, negative = inhibition” value is -1.36%.

As to `COC(=O)c1ccc(COc2ccc(/C=C/C(=O)c3ccc(OC)c(CSCC(=O)O)c3)cc2OC)cc1`, the Potency is 4.78 µM (active).
